# ELG1 repair inh = inhibitors of ELG1-dependent DNA repair in HEK293T cells. HEK293T ELG1-luciferase reporter, luminescence, 16 h; DNA damage induced by 5-fluorouridine. Potency, µM (titrated, usually from 46.1 µM), hits mostly inhibitors. hit rate 2.3% among 330,000. AID 504467; further: nearly all actives have a fitted effect of over 55% in size
#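 Quantitative HTS, concentration-response format. 2,000 cells/well co-treated with 5-fluorouridine and compound, 16 hr in 5% CO2 at 37 °C; ONE-Glo luminescence read after 30 min.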
# ELG1 genotoxic = induces genotoxicity in HEK293T cells with luciferase-tagged ELG1; HEK293T ELG1-luciferase reporter, luminescence, 16 h; Potency, µM (titrated, usually from 46 µM), hits mostly activators; hit rate 1.3% among 330,000; further: nearly all actives have a fitted effect of over 60% in size
#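 Reporter readout depends on ELG1 protein level, which increases with genetic stress. After 16 hr compound exposure at 37 °C, luciferase activity was quantified using ONE-Glo.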
# NPC1 promoter act = activators of NPC1 promoter. Huh7 NPC1 promoter luciferase reporter, 24 h. Potency, µM (top dose mostly 9.22 µM), most hits filed as activators. hit rate 2.4% among 320,000. AID 485313; further: nearly all actives have a fitted effect of over 60% in size
#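 Compounds in DMSO were transferred onto Huh7 NPC1-luciferase reporter cells pre-incubated 2 h; after 24 h at 37 °C, Amplite reagent was dispensed and luminescence recorded 10 min later.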
# SMN2 splice enh = SMN2 splice variant enhancement; HEK293 SMN2-luciferase splicing reporter, luminescence, 30-36 h; hit rate 2.8% among 210,000; AID 1458; Potency, µM (doses to about 46.1 µM), hits mostly activators; further: nearly all actives have a fitted effect of over 55% in size
#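 qHTS luciferase splicing reporter: luminescence rises when SMN2 exon 7 is included in transfected HEK293 cells. Compound exposure lasted 30-36 h at 37C, with 4.5 mM final sodium butyrate as control, followed by a ONE-Glo read.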
# Rab9 prom act = activators of Rab9 promoter; hit rate 2.8% among 320,000; Huh7 Rab9 promoter-luciferase reporter, luminescence, 24 h; AID 485297; Potency, µM (top dose mostly 9.22 µM), usual class: activators; further: nearly all actives have a fitted effect of over 60% in size
#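 Quantitative HTS format; Huh7 Rab9-luciferase reporter cells (1500/well) receive compound 2 h post-plating, incubate 24 h at 37 °C, then get luciferase reagent for 10 min before luminescence reading.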
# FLuc modulator = firefly luciferase modulation, counter-screen for miR-21 project | Potency, µM (top dose mostly 57.5 µM), most hits filed as inhibitors | hit rate 6.9% among 360,000 | purified FLuc, Km substrates, luminescence inhibition; further: nearly all actives have a fitted effect of over 55% in size
# Target sequence (P08659 whole entry, looked up): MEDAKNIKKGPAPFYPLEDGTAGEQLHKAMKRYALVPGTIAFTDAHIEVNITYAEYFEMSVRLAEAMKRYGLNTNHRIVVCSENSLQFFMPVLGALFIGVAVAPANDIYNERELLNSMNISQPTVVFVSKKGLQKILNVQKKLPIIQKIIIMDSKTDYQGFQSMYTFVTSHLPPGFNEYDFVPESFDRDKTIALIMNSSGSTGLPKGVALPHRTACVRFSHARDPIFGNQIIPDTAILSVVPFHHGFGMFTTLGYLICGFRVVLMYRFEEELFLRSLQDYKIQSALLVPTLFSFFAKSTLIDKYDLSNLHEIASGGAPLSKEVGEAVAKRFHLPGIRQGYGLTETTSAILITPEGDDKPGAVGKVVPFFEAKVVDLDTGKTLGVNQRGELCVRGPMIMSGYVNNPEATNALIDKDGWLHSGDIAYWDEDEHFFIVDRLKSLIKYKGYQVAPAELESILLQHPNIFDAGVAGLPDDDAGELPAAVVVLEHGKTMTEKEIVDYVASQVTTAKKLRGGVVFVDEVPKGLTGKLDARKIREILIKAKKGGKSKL
#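 Purified P. pyralis luciferase (10nM final) with 10uM D-luciferin and 10uM ATP (Km levels) in 50mM Tris acetate pH 7.5, 10mM Mg acetate, 0.01% Tween-20, 0.05% BSA; qHTS 6-point titration, ~60 µM downward; luminescence read.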
# Numbers stand for hits; 0 = inactive; ? = inconclusive; - = no result shown; [ ] = remark or other dose. This is a sample that favours compounds with a hit; in the whole collection about 9.2% have one here. The call rests on the fitted dose curve; in most records, active means well fitted curve in the direction sought with a large enough effect; inconclusive means small, poorly fitted or top-dose-only effect, or another doubt; inactive means no such curve, though single readings can be large; an effect the other way counts as inactive or inconclusive.
SMILES,ELG1 repair inh,ELG1 genotoxic,NPC1 promoter act,SMN2 splice enh,Rab9 prom act,FLuc modulator
COc1ccc(NC2=C(Cl)C(=O)N(CCc3ccccc3)C2=O)cc1,0,0,0,15.8µM,0,2.69µM
Cc1ccc2nc(-c3ccc(NC(=O)CSc4ccccc4)cc3)[nH]c2c1,?,?,1.6µM,3.5µM,2.5µM,?
CC(/C=C1\SC(=Nc2cccnc2)NC1=O)=C\c1ccccc1,0,0,0,-,0,?
CCOC(=O)c1cc(NC(=O)Nc2ccc(Br)cc2)c(C)nc1C,0,0,0,0,0,0
COc1ccc(Cc2nc(-c3ccccc3)no2)cc1,?,16.4µM,?,?,?,15.1µM
O=C(O)/C=C/c1nc(-c2ccccc2)n2ccccc12,?,0,0,?,0,0
Cc1ccc(-c2nc3cc(NC(=O)C(C)C)ccc3o2)cc1,?,?,0.35µM,0.56µM,0.1µM,1.1µM
COCCNC(=O)C(c1ccc(C)o1)N(Cc1ccco1)C(=O)c1snc(C(N)=O)c1N (stereo not given),0,0,0,0,0,0
COc1cccc(CNC(=O)Cn2c(SCC(=O)Nc3ccc(C)c(C)c3)nc3ccccc32)c1,-,-,-,-,-,0
O=C(NCC1CCN(c2ccc(S(=O)(=O)N3CCOCC3)cc2)CC1)Nc1ccccc1,15µM,0,0,-,0,0
CC1=NN(C(N)=S)C(=O)C1N=Nc1c(Cl)cc([N+](=O)[O-])cc1Cl (stereo not given),?,0,?,-,?,13.5µM
COc1ccc(OC)c(/C=N/N(C)c2ccccc2)c1,?,5.8µM,?,?,3.55µM,10.7µM
COc1ccc(-n2nc(C(=O)N3CCN(c4ccc(F)cc4)CC3)c3ccccc3c2=O)c(OC)c1,9.2µM,0,0,0,0,0
O=C(COc1ccc2c(-c3ccccc3)cc(=O)oc2c1)N[C@H](Cc1c[nH]c2ccccc12)C(=O)O,0,0,0,-,0,?
O=C(Nc1ccc2ccccc2c1)c1ccccc1O,?,0.23µM,4µM,-,3.5µM,0.3µM
COC(CNC(=O)c1ccc2c3c(onc13)-c1ccccc1C2=O)OC,?,?,?,-,?,15µM
Clc1ccc2nc(N3CCCCC3)sc2c1,?,?,1.4µM,11µM,2.5µM,2.7µM
CCOC(=O)c1c(C)[nH]c(C(=O)COC(=O)c2ccccn2)c1C,0,0,0,0,0,6µM
Cc1cc(C)c2oc(-c3ccc(C)c(NC(=O)/C=C/c4ccco4)c3)nc2c1,-,-,-,0,-,21.3µM
CC(C)CN1CCN(C2CCN(C(C)C)CC2)C(CCO)C1 (stereo not given),0,0,0,-,0,0
O=C(O)/C=C/c1cccc(B(O)O)c1,-,-,-,0,-,-
Cc1cc(-n2c(C)cc(C(=O)COc3ccccc3[N+](=O)[O-])c2C)no1,0,0,0,0,0,?
Cc1ccc(-c2nc3cc(NC(=O)c4cc(Br)ccc4Cl)ccc3o2)cc1,-,-,-,0,-,0
CCC(=O)N1c2ccccc2C(N(C(C)=O)c2ccccc2)CC1C (stereo not given),?,?,0,5.62µM,0,0
O=C(O)CCC(=O)Nc1ccc(-c2nnc(-c3ccco3)o2)cc1,0,0,0,0,0,?
SMILES,ELG1 repair inh,ELG1 genotoxic,NPC1 promoter act,SMN2 splice enh,Rab9 prom act,FLuc modulator
O=C(O)c1c2c(nc3ccccc13)/C(=C/c1cccc([N+](=O)[O-])c1)CCC2,?,0,0,-,0,?
CN(C)CCCN(C(=O)c1ccc(S(=O)(=O)N2CCCCCC2)cc1)c1nc2ccc(F)cc2s1,8.2µM,0,0,-,0,0
Cc1cc2cc3c(cc2nc1SCc1ccc(C(=O)O)cc1)OCCO3,?,0,0,0,0,19µM
COC(=O)c1cnn(-c2ccc(C(=O)Nc3cc(OC)c(OC)c(OC)c3)cc2)c1N,-,-,-,-,-,0
COc1cc([N+](=O)[O-])cc(/C=N/NC(=O)c2cncc(Br)c2)c1O,23µM,0,0,-,0,0
COc1cc2cc[n+]3cc4c(OC)c(OC)ccc4cc3c2cc1OC,-,-,-,0,-,-
Cn1cc(C(=O)NC2CCCCC2)c(=O)c2cc(S(=O)(=O)N3CCCC3)ccc21,0,0,0,11µM,0,0
CSc1ccc(/C=N/n2c(C)nnc2C)cc1,?,0,0,0,0,0
Cc1ccc(C(=O)N(CCc2ccccc2)Cc2ccccc2)cc1S(=O)(=O)N1CCCCC1,?,0,0,-,0,0
COc1ccc(C(=O)COC(=O)/C=C/c2ccccc2[N+](=O)[O-])cc1,0,0,-,-,-,-
COC(=O)[C@@H]1C[C@@H]2CC[C@@H](O)C[C@@H]2N1Cc1ccc(C)s1,-,-,-,0,-,-
COC(=O)N1CCC2(CC1)CCN(c1ncccn1)CC2,-,-,-,0,-,-
O=C(COc1ccccc1Cl)Nc1nc(-c2cccs2)cs1,0,0,0,0,0,16.9µM
Cn1c2ccccc2c(=O)c2ccc(-c3ccc4c(c3)OCO4)cc21,?,?,1.3µM,-,1.1µM,3µM
CN(C)CCCN(C(=O)c1ccc(S(=O)(=O)N2CCOCC2)cc1)c1nc2ccc(F)cc2s1,?,0,0,-,0,0
CCNS(=O)(=O)c1ccc(NC(=O)Nc2ccc3c(c2)OCO3)cc1,0,0,0,-,0,?
Cc1cc(C(=O)CSc2nnnn2-c2ccc(O)cc2)c(C)n1Cc1ccc2c(c1)OCO2,18µM,0,0,0,0,0
